Broadly, the inhibition is the drop in the measured response relative to a control, in per cent.

Hit rate of the full screen: of about 200,000 compounds, about 18,000 (9%) were called active. This is one part of a sample in which actives are shown more often than they occur. A number with no mark means an inactive call. Rule as the data show it: active = inhibition above about 50%; inactive = the rest.

Here are results for 60 compounds from PubChem BioAssay AID1063 (University of Pittsburgh Molecular Library Screening Center, 2008).

This assay is described as follows: antileishmanial activity against promastigotes – primary screen (AID 1063).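 Also: promastigotes grown with compound for 44 hours at 28 °C.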 Conditions: Leishmania major promastigotes, resazurin fluorescence viability; at 10 µM; hits give high values. In general terms: Resazurin is reduced to fluorescent resorufin, in cell work by metabolically active cells.
In the case of `CCC(=O)c1ccc(OCC(O)CN2C(=O)NC(C)(C)C2=O)cc1` (stereo not given), the inhibition was -2.21%. For the compound `Cc1ccc(NC(=O)c2oc3ccccc3c2C)c([N+](=O)[O-])c1`, the inhibition was -2.37%. Take `COc1ccccc1NC(=O)CSc1nnc(C)n1CC1CCCO1` (stereo not given): the inhibition is -2.8%. In the case of `O=C1N/C(=C/c2cccs2)C(=O)N1Cc1ccc(F)cc1` it was -5.2%; in that of `S=C1Nc2cc(Cl)ccc2Sc2ccccc21`, -5.54%. Take `C=CCn1cc(-c2cccc(C(F)(F)F)c2)cc(C#N)c1=O`: the inhibition is 10.4%. Take `Cn1c(NN)nc2sc3c(c2c1=O)CCC3`: the inhibition is -2.23%. On to `COc1ccc(C(=O)NC(=O)CSc2nnc(-c3ccco3)n2-c2ccccc2)cc1`, for which the inhibition is -4.51%. `COc1cccc(CC2(CO)CCN(Cc3cnc(-c4cccc(C)c4)nc3)CC2)c1`: the inhibition is 4.89%. Turning to `Cn1cc(S(=O)(=O)N2CCC(Cc3ccccc3)CC2)c(=O)n(C)c1=O`, the inhibition was -5.82%. In the case of `O=C(CN1C(=O)c2cccc3cccc(c23)C1=O)N1CCCCC1` it was 89.8% (active); in that of `Cn1cc([N+](=O)[O-])c(C(=O)Nc2cnn(Cc3ccc(F)cc3)c2)n1`, 98.6% (active). As to `Cc1c(-c2cccc(Cl)c2)nc2ccccc2c1C(=O)OCC(=O)N(C)C1CCS(=O)(=O)C1` (stereo not given), the inhibition was 30.9%. `S=C(Nc1ccc(Br)cc1Cl)NC1CCN(Cc2ccccc2)CC1`: the inhibition was 90.3% (active). As to `Cc1cccc(CN2CCN(Cc3cnn(-c4ccccc4F)c3)CC2CCO)n1` (stereo not given), the inhibition is 3.31%.

For `Cc1occc1C(=O)Nc1nnc(C2CCCCC2)s1`, the inhibition is 7.17%. In the case of `CC1COc2ccccc2N1C(=O)c1cccnc1Cl` (stereo not given), the inhibition was -4%. In the case of `COc1ccc(CC(NC(C)=O)C(=O)NC2CCN(C(=O)C3CC3)CC2)cc1OC` (stereo not given) it was -1.59%.

For the compound `CSc1sc(C)cc1C1C(C#N)=C(N)N(c2cccnc2)C2=C1C(=O)CCC2` (stereo not given), the inhibition is 7.04%.

With `CCOC(=O)c1ccc(NC2Nc3cc(C)nn3S2)cc1` (stereo not given), the inhibition was 1.08%. As for `O=C(CC1SC(=Nc2ccccc2F)N(CCN2CCOCC2)C1=O)Nc1ccc(F)cc1F` (stereo not given), the inhibition is 50.8% (active). In the case of `CC(=O)c1cccc(CN2CCC(CO)(Cc3ccccc3)CC2)c1` it was 14%; in that of `COc1ccc(NC(=O)CN(C)S(=O)(=O)c2ccccc2)cc1OC`, -1.12%. As for `O=[N+]([O-])c1ccccc1/C=N/n1c(COc2ccccc2)n[nH]c1=S`, the inhibition is -4.75%.

Regarding `CCC(C)(C)NC(=O)CN(C(=O)C(=O)Nc1ccc2c(c1)OCCO2)C(C)(C)CC`, the inhibition was 9.2%. The value for `COc1ccc(S(=O)(=O)N2CCC(C(=O)OCC(=O)c3ccccc3)CC2)cc1[N+](=O)[O-]` was -6.1%. As for `N#Cc1ncc(C(F)(F)F)cc1Oc1cccnc1`, the inhibition is -5.89%. Regarding `O=C(Nc1ccc([N+](=O)[O-])cc1)C1CC12CCC2` (stereo not given), the inhibition was 2.36%. The value for `S=c1[nH]nc2c3c4c(sc3ncn12)CCCC4` was 72.6% (active); that for `Cc1cc(/C=N/NC(=O)c2cccnc2)c(C)n1CC(C)C` was -1.49%. For the compound `O=C(Nc1ccc2ccccc2c1)/C(=C/c1cccc(Br)c1)NC(=O)c1ccco1`, the inhibition was 76.3% (active). As to `CC1CCN(CCC(=O)Nc2ccccc2)CC1`, the inhibition was 18.3%. Regarding `NC(=O)N1CCc2ccccc21`, the inhibition was -6.03%. With `CCOc1cc(N2CCOCC2)c(OCC)cc1NC(=O)COc1cccc2cccnc12`, the inhibition is 100% (active). For the compound `CN(C)S(=O)(=O)c1cccc(NC(=O)COC(=O)c2cc(=O)[nH]c(=O)[nH]2)c1`, the inhibition was -5.88%.

`Cc1ccc(C(=O)/C=C/c2c(C)nn(-c3ccccc3)c2Cl)cc1`: the inhibition was 73.7% (active). Regarding `CCCCNc1nc2c(c(=O)n(C)c(=O)n2C)n1Cc1cccc(OC)c1`, the inhibition is 4.44%.

With `O=C(O)/C=C/c1cn(Cc2ccccc2)nc1-c1cccs1`, the inhibition is -1.31%. With `Cc1ccc(/C=C(\C#N)C(=O)Nc2cccc3ncccc23)o1`, the inhibition is 55.2% (active). In the case of `CCN(CC)CC(=O)Nc1sc2c(c1C(=O)c1ccccc1C)CCC2` it was 47.2%; in that of `O=C(NCc1ccc(F)cc1)C(c1ccccc1)N(C(=O)c1csnn1)C1CC1` (stereo not given), -1.88%.

As for `C/C(=N\N=C(N)N)c1ccc(Cl)cc1`, the inhibition is 98.8% (active). As for `COc1ccc2ccccc2c1CNc1nnnn1C`, the inhibition is 1.31%.

As for `CC(Nc1nc(N2CCOCC2)nc2ccccc12)c1ccccc1` (stereo not given), the inhibition is 54.2% (active). `O=C(COC(=O)c1ccccc1)Nc1cccc(S(=O)(=O)N2CCOCC2)c1`: the inhibition was -3.29%. In the case of `Cc1c(CCO)sc[n+]1CC(=O)OC12CC3CC(CC(C3)C1)C2` it was 30.7%. On to `N=c1c2c3c(sc2ncn1N)CCCCC3`, for which the inhibition was -0.23%. In the case of `CC(=O)NC(Cc1c[nH]c2ccccc12)C(=O)O` (stereo not given), the inhibition is -12.4%. Consider `COc1ccc(N2C(=O)C(CC(=O)Nc3ccccc3)N(Cc3ccc(OC)c(OC)c3)C2=O)cc1` (stereo not given), for which the inhibition was -5.05%. `Cc1cccc(N2CCN(c3ccc(C(N)=O)cc3[N+](=O)[O-])CC2)c1C`: the inhibition is 2.25%. For `c1ccc(C2c3[nH]c4ccccc4c3CCN2Cc2cccn2-c2cccnc2)nc1` (stereo not given), the inhibition is 0.1%. The value for `CCN(CC)c1ccc(/C=N/Nc2nc(C)cc(=O)[nH]2)cc1` was -1.36%; that for `COC(=O)c1ccc(NC(=O)c2ccccc2NS(=O)(=O)c2ccccc2)cc1` was -3.45%; that for `CCCCc1nnc(NC(=O)CSc2nc(N)cc(=O)[nH]2)s1` was 1.7%. The value for `N#CC1=C(SCc2ccccc2)NC(=O)C(C#N)C12CCCC2` (stereo not given) was -9.59%.

As to `CCCN(CC(=O)Nc1ccccc1C)C(=O)c1cc(=O)[nH]c2ccccc12`, the inhibition is 1.78%.

For `CCCCN1C(=S)NC[C@@H]1C(C)CC` (stereo not given in full), the inhibition was -1.31%. With `Cn1cccc1C(C#N)c1ccccc1C#N` (stereo not given), the inhibition was 4.16%. In the case of `CCN(CC)P(=O)(Nc1ccc(SC(F)F)cc1)c1ccc(N(C)C)cc1NC(=O)c1ccco1` (stereo not given), the inhibition is 85.2% (active). The value for `COC(=O)CC1=NN(c2ccccc2)C(=O)C1` was -3.08%.
